# How the values were obtained:
# Assay in all cases: SPOT peptide array binding signal intensity (averaged, normalized) (arbitrary units (background-subtracted, floor 0; scale differs between SH3 domains)); higher = stronger binding of the SH3 domain to the peptide
# AgAbp1 = target: AgAbp1
# Outline: (§1)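 Four yeast species supplied the SH3 domains, which were expressed as GST fusions in E. coli BL21(DE3) and purified on glutathione Sepharose. Incubation with cellulose membranes carrying synthetic 15-mer peptides, cysteines exchanged for serines, ran overnight at 4°C at 10 μg/ml in TBS-based blocking buffer. Binding signal is reported as normalized, background-subtracted spot intensity averaged over replicates, in arbitrary units not shared between domains.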
# AgBbc1 = target: AgBbc1
# Outline: as §1
# AgBem1-D1 = target: AgBem1-D1
# Outline: as §1
# AgBzz1-D1 = target: AgBzz1-D1
# Outline: as §1
# AgBzz1-D2 = target: AgBzz1-D2
# Outline: as §1
# AgCyk3 = target: AgCyk3
# Outline: as §1
# AgFus1 = target: AgFus1
# Outline: as §1
# AgHof1 = target: AgHof1
# Outline: as §1
# AgHse1 = target: AgHse1
# Outline: as §1
# AgLsb1 = target: AgLsb1
# Outline: as §1
# AgLsb4 = target: AgLsb4
# Outline: as §1
# AgMyo5 = target: AgMyo5
# Outline: as §1
# AgNbp2 = target: AgNbp2
# Outline: as §1
# AgRvs167 = target: AgRvs167
# Outline: as §1
# AgSho1 = target: AgSho1
# Outline: as §1
# AgSla1-D1-D2 = target: AgSla1-D1-D2
# Outline: as §1
# AgSla1-D3 = target: AgSla1-D3
# Outline: as §1
# CaAbp1-D1 = target: CaAbp1-D1
# Outline: as §1
# CaAbp1-D2 = target: CaAbp1-D2
# Outline: as §1
# CaBbc1 = target: CaBbc1
# Outline: as §1
# CaBem1-D1 = target: CaBem1-D1
# Outline: as §1
# CaBzz1-D1 = target: CaBzz1-D1
# Outline: as §1
# CaBzz1-D2 = target: CaBzz1-D2
# Outline: as §1
# CaCyk3 = target: CaCyk3
# Outline: as §1
# CaFus1 = target: CaFus1
# Outline: as §1
# CaHof1 = target: CaHof1
# Outline: as §1
# CaHse1 = target: CaHse1
# Outline: as §1
# CaLsb1 = target: CaLsb1
# Outline: as §1
# CaLsb4 = target: CaLsb4
# Outline: as §1
# CaMyo5 = target: CaMyo5
# Outline: as §1
# CaNbp2 = target: CaNbp2
# Outline: as §1
# CaRvs167 = target: CaRvs167
# Outline: as §1
# CaRvs167-3 = target: CaRvs167-3
# Outline: as §1
# CaSho1 = target: CaSho1
# Outline: as §1
# CaSla1-D1-D2 = target: CaSla1-D1-D2
# Outline: as §1
# CaSla1-D3 = target: CaSla1-D3
# Outline: as §1
# ScAbp1 = target: ScAbp1
# Outline: as §1
binder,measurement,setting,value
TKRKRPARLIFYDSK,SPOT peptide array binding signal intensity,AgAbp1,113
same,SPOT peptide array binding signal intensity,AgBbc1,40.2
same,SPOT peptide array binding signal intensity,AgBem1-D1,82
same,SPOT peptide array binding signal intensity,AgBzz1-D1,26
same,SPOT peptide array binding signal intensity,AgBzz1-D2,20
same,SPOT peptide array binding signal intensity,AgCyk3,13.5
same,SPOT peptide array binding signal intensity,AgFus1,436
same,SPOT peptide array binding signal intensity,AgHof1,20.5
same,SPOT peptide array binding signal intensity,AgHse1,696
same,SPOT peptide array binding signal intensity,AgLsb1,3.5
same,SPOT peptide array binding signal intensity,AgLsb4,122
same,SPOT peptide array binding signal intensity,AgMyo5,≤ 0
same,SPOT peptide array binding signal intensity,AgNbp2,236
same,SPOT peptide array binding signal intensity,AgRvs167,3.67
same,SPOT peptide array binding signal intensity,AgSho1,94.5
same,SPOT peptide array binding signal intensity,AgSla1-D1-D2,1050
same,SPOT peptide array binding signal intensity,AgSla1-D3,1.25
same,SPOT peptide array binding signal intensity,CaAbp1-D1,717
same,SPOT peptide array binding signal intensity,CaAbp1-D2,662
same,SPOT peptide array binding signal intensity,CaBbc1,66.5
same,SPOT peptide array binding signal intensity,CaBem1-D1,16
same,SPOT peptide array binding signal intensity,CaBzz1-D1,108
same,SPOT peptide array binding signal intensity,CaBzz1-D2,40.2
same,SPOT peptide array binding signal intensity,CaCyk3,119
same,SPOT peptide array binding signal intensity,CaFus1,876
same,SPOT peptide array binding signal intensity,CaHof1,1.5
same,SPOT peptide array binding signal intensity,CaHse1,36.8
same,SPOT peptide array binding signal intensity,CaLsb1,1.5
same,SPOT peptide array binding signal intensity,CaLsb4,85
same,SPOT peptide array binding signal intensity,CaMyo5,3.5
same,SPOT peptide array binding signal intensity,CaNbp2,450
same,SPOT peptide array binding signal intensity,CaRvs167,19.8
same,SPOT peptide array binding signal intensity,CaRvs167-3,240
same,SPOT peptide array binding signal intensity,CaSho1,605
same,SPOT peptide array binding signal intensity,CaSla1-D1-D2,1
same,SPOT peptide array binding signal intensity,CaSla1-D3,25
same,SPOT peptide array binding signal intensity,ScAbp1,26
